These results are taken from PubChem BioAssay.

Active and inactive are the calls of the source.

The subject of assay [1] is Human papillomavirus type 1a protein E7 (residues 44-93). In words: HPV1a E7 fragment binders on microarrays, primary screen, biochemical, small-molecule microarray, residues 44-93, 635 nm fluorescence (AID 1108).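 Also: E7 fragment applied at 1 µg/mL in TBST for 1 h at 4 C; score combines spot fluorescence with its signal to noise ratio.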 As to conditions: small-molecule microarray binding, fluorescence 635 nm; higher = more signal.
A short description of assay [2]: modulators of HCV replicon luciferase signal, primary screen, HCV replication inhibitor project, Huh7 cells, luciferase reporter (AID 1109).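 Also: huh7 hepatoma cells harbouring a luciferase neomycin HCV replicon reporter; luciferase luminescence as measure of HCV replicon replication; test concentration not given here.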 Conditions: 48 h, higher = more signal. (In general: Replicon systems follow genome replication, usually without infectious particles.)
Assay [3] addresses Left-right determination factor 2 (Homo sapiens) (UniProt O00292). Briefly: LEFTY2 binders on small-molecule microarrays, primary screen, biochemical, small-molecule microarray, 635 nm fluorescence scan (AID 1110). Conditions: LEFTY2 binding, higher = more signal.
Assay [4] deals with Calmodulin-1 (Homo sapiens) (UniProt P0DP23). Briefly: CALM1 binders on microarrays, EGTA buffer, profiling panel, biochemical, small-molecule microarray, Cy5-labelled CALM1 (AID 1111).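 Also: labelled calmodulin applied in Tris saline Tween buffer holding calcium plus EGTA and DTT.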 As to conditions: Cy5-CALM1 binding fluorescence, higher = more signal.
Assay [5] has the same target. Briefly: calcium-bound CALM1 binders on microarrays, profiling panel, artefact control for SMM control-protein annotation, biochemical, small-molecule microarray, Cy5-labelled CALM1, plus calcium (AID 1112).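 Also: score merges spot fluorescence with signal to noise from triplicate slides.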 Conditions: Cy5-CALM1 binding fluorescence, higher = more signal.
Assay [6] in a line: small-molecule microarray binders of probe aWnt5a, primary screen, biochemical, biotinylated probe, 635/667 nm fluorescence (AID 1113).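 Also: score merges 667 nm fluorescence intensity with signal-to-noise per printed feature.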 As to conditions: higher = more signal.
Assay [7] is described as follows: small-molecule microarray binders of probe aShh, primary screen, biochemical, biotinylated probe, 635/667 nm fluorescence (AID 1114).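 Also: probe is biotin-labelled aShh protein from a stem cell growth factor screen; measures binding of labelled protein to compounds printed on the slide; score merges feature fluorescence at 667 nm with signal-to-noise.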 Conditions: higher = more signal.
Assay [8] can be described thus: small-molecule microarray binders of probe aNog, primary screen, biochemical, biotinylated probe, 635/667 nm fluorescence (AID 1115).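 Also: probe is biotinylated aNog protein used at 0.15 µg/mL for 1 h at 4 C; z-score combines 667 nm fluorescence of each spot with its signal to noise.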 Conditions: higher = more signal.
The target in assay [9] is Torsin-1A-interacting protein 1 (Homo sapiens) (UniProt Q5JTV8). Briefly: LAP1 binders from COS7 cell lysate, primary screen, small-molecule microarray, 635/667 nm fluorescence (AID 1116). Conditions: COS7-hLAP1 lysate binding, 635 nm fluorescence, higher = more signal.
Assay [10] concerns the target Alpha-bungarotoxin (Bungarus multicinctus) (UniProt P60615). In words: alpha-bungarotoxin binders on microarray, profiling panel, artefact control for SMM control protein annotation, biochemical, small-molecule microarray, Alexa647 label, 635/667 nm fluorescence (AID 1117). Conditions: alpha-BTX-A647 binding fluorescence, higher = more signal.
Another assay has as its target Albumin (Bos taurus) (UniProt P02769). Briefly: bovine serum albumin binders on microarray, profiling panel, artefact control for SMM control protein annotation, biochemical, small-molecule microarray, Alexa647 label, 635/667 nm fluorescence (AID 1118).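 Also: score merges 667 nm emission intensity and signal-to-noise per printed compound spot.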 As to conditions: BSA-A647 binding, fluorescence 635 nm, higher = more signal.
Assay [11] is described as follows: small-molecule microarray binders of probe aXIP, primary screen, biochemical, NeuroSMM set, 635/667 nm fluorescence (AID 1119).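 Also: probe is the protein aXip251-270 applied at 1 µg/mL to compound-printed slides; binding of probe to printed compounds measured as 667 nm fluorescence plus signal to noise.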 Conditions: higher = more signal, called active from +8 up or from −8 down.
The nature of assay [12]: small-molecule binders of probe aNOTCH3, primary screen, biochemical, small-molecule microarray, 635/667 nm fluorescence (AID 1120).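 Also: probe is a biotin-tagged antibody raised against NOTCH3 rather than NOTCH3 protein; score merges spot fluorescence near 667 nm with spot signal to noise.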 As to conditions: higher = more signal.
Assay [13] in a line: small-molecule binders of probe aNOTCH2, primary screen, biochemical, small-molecule microarray, 635/667 nm fluorescence (AID 1121).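 Also: score merges feature fluorescence read at 667 nm with its signal to noise.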 As to conditions: higher = more signal.
Assay [14] concerns the target Carbonic anhydrase 2 (Homo sapiens) (UniProt P00918). In words: CAII small-molecule binders, profiling panel, biochemical, small-molecule microarray, Alexa647-labelled CAII (AID 1122). As to conditions: CAII-A647 binding fluorescence, higher = more signal.
Assay [15] can be described thus: COS7 lysate on small-molecule microarray, probe aHis, 635 nm (AID 1123).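 Also: z-score combines 667nm fluorescence intensity with signal-to-noise per printed compound spot.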 Conditions: COS7 cell lysate, fluorescence, higher = more signal.
Assay [16] in a line: compound binding in COS7 lysate, probe aLAP1, primary screen, cell lysate, small-molecule microarray (AID 1124).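 Also: lysate comes from COS7 cells expressing LAP1 and is applied at 0.3 µg/mL; score merges spot fluorescence near 667 nm with signal-to-noise over triplicate slides.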 Conditions: probe aLAP1, fluorescence, higher = more signal.
In the next assay the test system is Sam68 (KHDRBS1). Briefly: Sam68 small-molecule binders, primary screen, biochemical, small-molecule microarray, 635 nm fluorescence (AID 1125).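 Also: score merges 667 nm channel intensity with signal to noise over triplicate slides.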 Conditions: small-molecule microarray binding, higher = more signal.
Assay [17] relates to Chordin-like protein 2 (CHRDL2). In words: CHRDL2 small-molecule binders, primary screen, biochemical, small-molecule microarray, 635 nm fluorescence (AID 1126).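 Also: printed compound slides probed with Chrdl2 protein at 4 µg/mL for 1 h at 4 C; score merges 667 nm emission intensity with signal to noise over three replicate slides.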 Conditions: small-molecule microarray binding, fluorescence 635 nm; higher = more signal.
Assay [18] addresses Concanavalin-A (Canavalia ensiformis) (UniProt P02866). Briefly: ConA small-molecule binders, primary screen, artefact control for SMM control protein annotation, biochemical, small-molecule microarray, Alexa647 label, 635 nm (AID 1127).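 Also: z combines 667 nm emission intensity with signal-to-noise across three replicate slides.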 As to conditions: ConA-A647 binding fluorescence, higher = more signal.

Chain of Albumin (Bos taurus) (P02769 whole entry, looked up): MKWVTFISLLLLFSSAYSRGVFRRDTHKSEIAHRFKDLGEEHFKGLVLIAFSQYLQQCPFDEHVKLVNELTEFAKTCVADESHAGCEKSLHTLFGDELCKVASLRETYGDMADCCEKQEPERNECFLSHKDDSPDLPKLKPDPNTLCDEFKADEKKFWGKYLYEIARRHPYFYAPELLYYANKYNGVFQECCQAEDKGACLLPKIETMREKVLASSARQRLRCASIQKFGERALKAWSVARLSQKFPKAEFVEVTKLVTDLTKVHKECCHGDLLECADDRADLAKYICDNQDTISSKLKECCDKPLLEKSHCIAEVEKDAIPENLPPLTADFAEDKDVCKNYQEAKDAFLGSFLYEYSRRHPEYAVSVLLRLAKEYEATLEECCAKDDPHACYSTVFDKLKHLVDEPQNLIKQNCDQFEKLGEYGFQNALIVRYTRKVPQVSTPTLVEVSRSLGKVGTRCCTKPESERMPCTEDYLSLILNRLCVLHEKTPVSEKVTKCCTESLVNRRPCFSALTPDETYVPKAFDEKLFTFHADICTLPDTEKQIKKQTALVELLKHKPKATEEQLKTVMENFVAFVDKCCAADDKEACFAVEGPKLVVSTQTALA
Chain of Concanavalin-A (Canavalia ensiformis) (P02866 whole entry, looked up): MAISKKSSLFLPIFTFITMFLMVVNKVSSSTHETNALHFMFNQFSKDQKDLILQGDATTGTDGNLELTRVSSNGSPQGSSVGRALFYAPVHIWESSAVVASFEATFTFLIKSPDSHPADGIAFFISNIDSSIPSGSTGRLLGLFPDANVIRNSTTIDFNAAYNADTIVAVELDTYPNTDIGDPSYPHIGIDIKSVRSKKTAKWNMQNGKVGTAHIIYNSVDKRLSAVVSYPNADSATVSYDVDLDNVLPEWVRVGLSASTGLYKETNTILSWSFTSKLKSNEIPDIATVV
Chain of Alpha-bungarotoxin (Bungarus multicinctus) (P60615 whole entry, looked up): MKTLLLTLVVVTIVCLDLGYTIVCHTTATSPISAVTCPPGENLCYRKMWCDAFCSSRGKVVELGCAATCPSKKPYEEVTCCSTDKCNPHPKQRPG
Chain of Left-right determination factor 2 (Homo sapiens) (O00292 whole entry, looked up): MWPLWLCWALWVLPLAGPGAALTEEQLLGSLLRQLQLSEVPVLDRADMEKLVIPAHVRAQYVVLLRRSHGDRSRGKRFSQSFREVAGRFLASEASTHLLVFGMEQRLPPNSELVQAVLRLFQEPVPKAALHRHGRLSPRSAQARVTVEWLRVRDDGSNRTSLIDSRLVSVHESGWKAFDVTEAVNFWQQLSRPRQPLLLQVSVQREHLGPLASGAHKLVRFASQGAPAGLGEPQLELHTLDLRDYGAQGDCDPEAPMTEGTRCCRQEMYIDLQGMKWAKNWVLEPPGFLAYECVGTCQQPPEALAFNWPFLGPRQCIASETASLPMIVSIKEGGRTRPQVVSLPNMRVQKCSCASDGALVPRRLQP
Chain of Torsin-1A-interacting protein 1 (Homo sapiens) (Q5JTV8 whole entry, looked up): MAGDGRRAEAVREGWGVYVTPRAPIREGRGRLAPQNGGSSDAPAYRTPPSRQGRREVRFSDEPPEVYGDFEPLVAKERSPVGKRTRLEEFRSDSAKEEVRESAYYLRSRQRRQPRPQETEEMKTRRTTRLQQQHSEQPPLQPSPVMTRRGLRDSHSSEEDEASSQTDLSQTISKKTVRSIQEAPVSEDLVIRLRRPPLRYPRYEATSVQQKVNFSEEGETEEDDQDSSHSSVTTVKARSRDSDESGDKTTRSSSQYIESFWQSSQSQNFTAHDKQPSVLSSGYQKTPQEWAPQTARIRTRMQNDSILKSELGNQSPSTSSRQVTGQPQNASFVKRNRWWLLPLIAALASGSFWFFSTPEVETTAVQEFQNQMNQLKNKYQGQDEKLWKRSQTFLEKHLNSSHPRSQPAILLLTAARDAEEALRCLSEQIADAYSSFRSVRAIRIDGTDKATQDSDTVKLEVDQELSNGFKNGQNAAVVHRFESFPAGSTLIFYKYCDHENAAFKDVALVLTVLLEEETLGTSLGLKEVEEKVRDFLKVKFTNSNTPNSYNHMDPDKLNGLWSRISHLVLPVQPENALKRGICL

As for `COC(=O)[C@@]1(Cc2ccccc2)[C@H]2c3cc(C(=O)N4CCCC4)n(Cc4ccccc4)c3C[C@H]2CN1C(=O)c1ccccc1`, the composite z-score in assay [1] is 1.45; in assay [3], -0.347; in [4], 1.42; in [5] it was 0.168; in [6], 0.0362; in [7], 0.356. Also, the composite z-score came out at 1.48 in assay [8]; 0.55 in [9]; 0.401 in [10]; 0.76 with Albumin (Bos taurus); 0.591 in assay [12]; 0.302 in [13]. Moreover, the composite z-score in [14] was 0.637; in assay [15], 2.36; in [16], -0.0361; in the assay with Sam68 (KHDRBS1), 0.5; in assay [17], -0.883; in assay [18], 0.914. In assay [2], this compound gave a z-score of -2.45. Further, in [11], the composite Z-score was 0.689 (inactive).
For `O=C1C[C@@](C(=O)O)(c2ccc([N+](=O)[O-])cc2)[C@@H](c2ccc(CO)cc2)N1CC12CC3CC(CC(C3)C1)C2`, the composite z-score was 1.4 in assay [1]; 0.408 in [3]; 1.09 in assay [4]; 0.472 in assay [5]; -0.172 in assay [6]; 0.358 in assay [7]. For the same compound, the composite z-score in assay [8] was found to be 0.995; in [9] it was 1.41; in [10], 1.2; in the assay with Albumin (Bos taurus), 0.656; in assay [12], 0.18; in [13] it was 0.0362. Further, the composite z-score is 0.46 in assay [14]; 1.74 in [15]; 0.611 in [16]; 1.19 with Sam68 (KHDRBS1); -0.346 in assay [17]; 0.687 in assay [18]. The compound further displayed a z-score in assay [2] of -1.94. Besides, in assay [11], the composite Z-score was -0.261 (inactive).
As to `COc1ccc([Si](C)(C)[C@@H]2[C@@H](CC(=O)N(CCO)Cc3ccccc3)O[C@]3(C(=O)N(C)c4c(Br)cc(C)cc43)[C@H]2C)cc1`, the composite z-score in [1] is 1.26; in assay [3], 0.661; in assay [4] it was -0.87; in assay [5], -1.13; in assay [6] it was 0.168; in assay [7] it was -0.399. The composite z-score is -0.406 in assay [8]; 0.13 in assay [9]; 0.0978 in [10]; 0.597 with Albumin (Bos taurus); -0.0918 in assay [12]; -0.124 in assay [13]. The composite z-score in assay [14] was 0.154; in assay [15] it was 0.741; in assay [16], 0.231; with Sam68 (KHDRBS1), 0.649; in [17], 1.4; in [18], -0.126. The compound also registered a z-score in assay [2] of -4.3. In addition, in assay [11], the composite Z-score was 0.0128 (inactive).
Turning to `[N-]=[N+]=NCc1ccccc1[C@H]1OC(c2ccc(OCCCO)cc2)=N[C@@]1(Cc1ccccc1)C(N)=O`, the composite z-score is 1.44 in [1]; -0.709 in assay [3]; 0.931 in [4]; 0.995 in [5]; 0.283 in [6]; -0.0576 in assay [7]. Further, the composite z-score in assay [8] amounted to 0.654; in assay [9], 1.76; in assay [10], 2.54; with Albumin (Bos taurus) it was 0.883; in assay [12], 0.391; in assay [13] it was 0.0029. Besides, the composite z-score is 0.589 in assay [14]; 2.29 in [15]; 0.112 in assay [16]; 1.29 with Sam68 (KHDRBS1); -0.797 in assay [17]; 1.19 in assay [18]. The compound also registered a z-score in assay [2] of -1.46. For the same compound, the composite Z-score in assay [11] is -0.379 (inactive).
Take `O=C1O[C@H](c2ccccc2)[C@H](c2ccccc2)N2[C@H]1[C@@H](C(=O)N1CCN(c3ncccn3)CC1)[C@]1(C(=O)Nc3ccc(C#CCCO)cc31)[C@H]2c1ccc(OCCO)cc1`: the composite z-score in assay [1] was 1.41; in [3], 1.35; in assay [4], 1.23; in assay [5], -0.188; in assay [6], 0.0614; in [7] it was 0.0141. Also, the composite z-score in assay [8] was 0.242; in assay [9], 1.53; in assay [10], 0.554; in the assay with Albumin (Bos taurus), 0.612; in [12], 0.255; in assay [13], -0.0633. Moreover, the composite z-score in [14] came out at 0.296; in assay [15], 1.96; in [16] it was 0.924; in the assay with Sam68 (KHDRBS1), 1.3; in [17] it was 0.944; in assay [18], 1.11. For the same compound, the z-score in [2] was -1.35. Besides, the composite Z-score in assay [11] was 1.38 (inactive).
